The results in this text go back to PubChem BioAssay (EPA / NIEHS).

Molecules are shown by their SMILES. Inconclusive results are not listed. The source made the active and inactive calls. The calls were made as follows, unless noted: active = hit-call score of the fitted dose curve at least 0.9, where 1 is the maximum; inconclusive = response in the unintended direction; inactive = score below 0.9.

Assay [1] in a line: Tanguay_ZF_120hpf_JAW_legacy: (Legacy) Oregon State University Tanguay Lab 120 Hour Post-fertilization zebrafish Assay for Jaw Malformation (AID 2283638). A digest of the protocol: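 Static waterborne exposure of dechorionated wild-type (Tropical 5D) zebrafish from 6 to 120 hpf at 28C, 0.64% DMSO vehicle; 5uM trimethyltin chloride served as positive control. Jaw morphology recorded as binary at 120 hpf.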

The nature of assay [2]: Tanguay_ZF_120hpf_OTIC_legacy: (Legacy) Oregon State University Tanguay Lab 120 Hour Post-fertilization zebrafish Assay for Otic Vesicle Malformation (AID 2283639). A digest of the protocol:
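Embryos from 5D wild-type adults exposed in plates; DMSO 0.64% v/v final. Sealed, light-protected, 28C, static to 120 hpf. Otic vesicle malformation recorded as binary endpoint; gain-of-signal fitted vs DMSO.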

The nature of assay [3]: Tanguay_ZF_120hpf_PE_legacy: (Legacy) Oregon State University Tanguay Lab 120 Hour Post-fertilization zebrafish Assay for Pericardial Edema (AID 2283640). A digest of the protocol: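 Read-out is the presence or absence of pericardial edema at 120 hpf under brightfield, with gain of signal fitted against DMSO controls. Larvae (5D wild-type) were statically exposed at 28C with 0.64% final DMSO.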

Assay [4] can be described thus: Tanguay_ZF_120hpf_BRAI_legacy: (Legacy) Oregon State University Tanguay Lab 120 Hour Post-fertilization zebrafish Assay for Brain Malformation (AID 2283641). The method in brief:
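Brain malformation in Tropical 5D zebrafish was recorded as a binary endpoint after static compound exposure from early development to 120 hpf at 28C. Activity was analysed against DMSO as negative control.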

Assay [5] can be described thus: Tanguay_ZF_120hpf_SOMI_legacy: (Legacy) Oregon State University Tanguay Lab 120 Hour Post-fertilization zebrafish Assay for Somite Malformation (AID 2283647). The method in brief:
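5D WT zebrafish; chorion removed 4 hpf; 1 embryo/well from 6 hpf; static exposure to 120 hpf, 28C, 0.64% DMSO final. Endpoint: somite malformation, binary, brightfield. Mortality excluded.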

Assay [6] can be described thus: Tanguay_ZF_120hpf_PFIN_legacy: (Legacy) Oregon State University Tanguay Lab 120 Hour Post-fertilization zebrafish Assay for Pectoral Fin Malformation (AID 2283648).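 Also: each larva judged yes or no for fin defect by brightfield with dead larvae skipped.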 A digest of the protocol: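 Tropical 5D wild-type embryos, dechorionated with pronase at 4 hpf, were placed singly in wells at 6 hpf and statically exposed until 120 hpf at 28C, sealed and dark, with 0.64% (vol/vol) final DMSO; pectoral fin malformation scored present/absent.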

A short description of assay [7]: Tanguay_ZF_120hpf_CFIN_legacy: (Legacy) Oregon State University Tanguay Lab 120 Hour Post-fertilization zebrafish Assay for Caudal Fin Malformation (AID 2283649). A digest of the protocol: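 Embryos were collected from Tropical 5D wild-type adults and dechorionated at 4 hpf. At 6 hpf each was exposed, one per well, at 0.64% DMSO and 28C. At 120 hpf fin morphology was scored; dead embryos were excluded.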

The nature of assay [8]: Tanguay_ZF_120hpf_PIG_legacy: (Legacy) Oregon State University Tanguay Lab 120 Hour Post-fertilization zebrafish Assay for Pigmentation Malformation (AID 2283650). The method in brief:
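Tropical 5D wild-type zebrafish embryos, dechorionated with pronase at 4 hpf, were exposed singly from 6 hpf to 120 hpf statically at 28C in sealed, dark plates with 0.64% DMSO; pigmentation scored present/absent by brightfield microscopy, fitted against DMSO.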

Assay [9] is described as follows: Tanguay_ZF_120hpf_CIRC_legacy: (Legacy) Oregon State University Tanguay Lab 120 Hour Post-fertilization zebrafish Assay for Circulatory Malformation (AID 2283651). A digest of the protocol: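 Read-out: presence or absence of circulatory malformation at 120 hpf, scored by brightfield microscopy, fitted in the gain-of-signal direction against DMSO baseline. Wild-type 5D larvae were exposed from 6 hpf after enzymatic chorion removal.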

Assay [10] in a line: Tanguay_ZF_120hpf_SWIM_legacy: (Legacy) Oregon State University Tanguay Lab 120 Hour Post-fertilization zebrafish Assay for Swim Bladder Malformation (AID 2283654).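 Also: swim bladder malformation in each larva scored yes or no under brightfield.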 A digest of the protocol: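 Dechorionated Tropical 5D wild-type embryos, placed singly from 6 hpf, were statically exposed at 28C to 120 hpf with 0.64% DMSO final; swim bladder malformation was scored present/absent by brightfield microscopy, gain of signal relative to DMSO controls.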

A short description of assay [11]: Tanguay_ZF_120hpf_TRUN_legacy: (Legacy) Oregon State University Tanguay Lab 120 Hour Post-fertilization zebrafish Assay for Truncated Body (AID 2283655). The method in brief:
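5D wild-type larvae; pronase dechorionation; static exposure 6→120 hpf, 28C; DMSO 0.64% final; 5uM trimethyltin chloride positive control. Readout: presence/absence of truncated body, analyzed relative to DMSO.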

Assay [12] in a line: Tanguay_ZF_120hpf_NC_legacy: (Legacy) Oregon State University Tanguay Lab 120 Hour Post-fertilization zebrafish Assay for Notochord and Tail Malformation (AID 2283656). A digest of the protocol: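 Dechorionated Tropical 5D wild-type zebrafish embryos, one per well from 6 hpf, statically exposed to 120 hpf at 28C in 0.64% DMSO final. Notochord distortion scored present/absent by brightfield; dead embryos excluded.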

The nature of assay [13]: Tanguay_ZF_120hpf_TR_legacy: (Legacy) Oregon State University Tanguay Lab 120 Hour Post-fertilization zebrafish Assay for Touch Response (AID 2283667). The method in brief: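 Tropical 5D wild-type zebrafish embryos were exposed statically in sealed, foil-covered plates at 28C until 120 hpf, with 0.64% (vol/vol) final DMSO. Touch response was scored as present or absent; embryos that died were not scored.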

The nature of assay [14]: Tanguay_ZF_120hpf_ActivityScore_legacy: (Legacy) Oregon State University Tanguay Lab 120 Hour Post-fertilization zebrafish Assay Score for Activity (AID 2283742). The method in brief:
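Tropical 5D wild-type zebrafish embryos, dechorionated with pronase at 4 hpf, were exposed singly from 6 hpf to 120 hpf statically at 28C in 0.64% DMSO. Malformations and mortality were scored as binary by brightfield, with the activity score combining 18 morphology components.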

In assay [15] the target is human Thromboxane A2 Receptor (TXA2), TBXA2R (gene 6915) (UniProt P21731). Put plainly: NVS_GPCR_hTXA2: NovaScreen (NVS) G Protein-Coupled Receptor Assay for human Thromboxane A2 Receptor (TXA2) (AID 2283282).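 Also: actives reduce bound radioligand signal relative to DMSO baseline.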 The method in brief:
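Biochem binding, human platelets, cell-free; competitive radioligand displacement; 1 h; filter radiodetection. 25 uM duplicate primary, conc. series secondary; DMSO neg. ctrl.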

The nature of assay [16]: UKN2_HCS_IMR90_neural_migration: University of Konstanz (UKN) Leist Lab Neural Crest Cell Migration Assay in human induced IMR90 Pluripotent Stem Cells (UKN2) (AID 2284204; active = hit-call score of the fitted dose curve at least 0.9, where 1 is the maximum; inactive = score below 0.9). As to conditions: actives raise or lower the signal. The method in brief: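 iPSC-derived IMR90 neural crest cells on PLO/laminin/fibronectin were seeded around silicone stoppers; after stopper removal, migration in N2-S medium with EGF and FGF ran 24 h before 24 h chemical exposure. Calcein-AM/Hoechst high-content imaging; bidirectional fit versus DMSO.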

The nature of assay [17]: UKN4_HCS_LUHMES_neurite_outgrowth: University of Konstanz (UKN) Leist Lab Neurite Outgrowth Assay in human LUHMES cells (UKN4) (AID 2284206; active = hit-call score of the fitted dose curve at least 0.9, where 1 is the maximum; inactive = score below 0.9). As to conditions: actives raise or lower the signal. A digest of the protocol:
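Day 0 switch to differentiation medium; day 2 replate (30000 cells/well) without cAMP and GDNF; compounds added 30 min–2 h later. At 23.5 h, 30 min calcein-AM/H-33342 live stain, then imaging.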

Assay [18] can be described thus: UKN4_HCS_LUHMES_cell_viability: Viability Assessment in the University of Konstanz (UKN) Leist Lab Neurite Outgrowth Assay in human LUHMES cells (UKN4) (AID 2284232; active = hit-call score of the fitted dose curve at least 0.9, where 1 is the maximum; inactive = score below 0.9). The method in brief: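 Fluorescence intensity from high-content imaging of Hoechst H-33342/calcein-AM-stained cells served as the viability read-out. Human LUHMES precursors were differentiated 2 days, replated and treated 24 h; curves were fitted bidirectionally against DMSO.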

The nature of assay [19]: UKN2_HCS_IMR90_cell_viability: Viability Assessment in the University of Konstanz (UKN) Leist Lab Neural Crest Cell Migration Assay in human induced IMR90 Pluripotent Stem Cells (UKN2) (AID 2284233; active = hit-call score of the fitted dose curve at least 0.9, where 1 is the maximum; inactive = score below 0.9;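 also: viability of neural crest cells differentiated from IMR90 iPSC measured by calcein-AM fluorescence imaging; cells exposed to compound for 24 h after a 24 h migration phase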). A digest of the protocol:
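iPSC-derived (IMR90) neural crest cells seeded around silicone stoppers on PLO/laminin/fibronectin; after 24 h migration in N2-S with EGF/FGF, chemical added for 24 h. Calcein-AM/Hoechst stained 30 min, high-content imaged; bidirectional fit versus DMSO.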

For another assay, the target named is PGR (gene 5241) (UniProt P06401). Put plainly: TOX21_PR_BLA_Followup_Antagonist_ratio: Tox21 HEK293 Progesterone Receptor (PR) Antagonism Beta-lactamase Follow-Up Assay, Ratio (AID 2283934). A digest of the protocol: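 HEK293T PR-UAS-bla, 2% CS-FBS; 6 hr plating, then cpd + R5020 (1 nM final), 16 hr 37C/5% CO2. B/G FRET substrate 2 h RT. Ratio ch2/ch1 vs DMSO; CellTiter-Glo viability multiplexed, autofluorescence checked.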
PGR (gene 5241), sequence (P06401 whole entry, looked up): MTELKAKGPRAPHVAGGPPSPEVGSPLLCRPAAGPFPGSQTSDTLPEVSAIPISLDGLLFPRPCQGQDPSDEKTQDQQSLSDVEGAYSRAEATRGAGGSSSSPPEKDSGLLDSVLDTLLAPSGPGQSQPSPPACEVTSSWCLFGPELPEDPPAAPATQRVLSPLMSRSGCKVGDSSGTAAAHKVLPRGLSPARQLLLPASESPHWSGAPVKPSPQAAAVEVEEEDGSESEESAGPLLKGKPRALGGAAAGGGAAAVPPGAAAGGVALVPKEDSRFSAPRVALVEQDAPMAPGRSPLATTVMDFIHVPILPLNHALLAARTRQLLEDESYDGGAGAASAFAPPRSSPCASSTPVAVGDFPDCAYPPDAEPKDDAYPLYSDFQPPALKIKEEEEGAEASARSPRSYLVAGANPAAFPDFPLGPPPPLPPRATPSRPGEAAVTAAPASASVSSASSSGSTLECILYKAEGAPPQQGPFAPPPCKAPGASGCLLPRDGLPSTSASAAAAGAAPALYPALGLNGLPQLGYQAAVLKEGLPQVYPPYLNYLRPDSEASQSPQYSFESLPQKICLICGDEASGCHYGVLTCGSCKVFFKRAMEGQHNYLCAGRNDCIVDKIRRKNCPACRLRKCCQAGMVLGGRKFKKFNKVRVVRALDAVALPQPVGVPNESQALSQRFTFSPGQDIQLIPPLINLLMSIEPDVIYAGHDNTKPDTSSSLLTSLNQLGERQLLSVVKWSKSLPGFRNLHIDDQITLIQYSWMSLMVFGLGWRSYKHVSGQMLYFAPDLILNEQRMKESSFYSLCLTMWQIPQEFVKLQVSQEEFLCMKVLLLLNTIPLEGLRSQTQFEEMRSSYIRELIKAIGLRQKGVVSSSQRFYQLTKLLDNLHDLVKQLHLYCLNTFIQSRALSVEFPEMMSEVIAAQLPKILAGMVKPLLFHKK

A word on the AC50: it is the concentration giving half of the maximal activity seen.

human Thromboxane A2 Receptor (TXA2), TBXA2R (gene 6915), sequence (P21731 whole entry, looked up): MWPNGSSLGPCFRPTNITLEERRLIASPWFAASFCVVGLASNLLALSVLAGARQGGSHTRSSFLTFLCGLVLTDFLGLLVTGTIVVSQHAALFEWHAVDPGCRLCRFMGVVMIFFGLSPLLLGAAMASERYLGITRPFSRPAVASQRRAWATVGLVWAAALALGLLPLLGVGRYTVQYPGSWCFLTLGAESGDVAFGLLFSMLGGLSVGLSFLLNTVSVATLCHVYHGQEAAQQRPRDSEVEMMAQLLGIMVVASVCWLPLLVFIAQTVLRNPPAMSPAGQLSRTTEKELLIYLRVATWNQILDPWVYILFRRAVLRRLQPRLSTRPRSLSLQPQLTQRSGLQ

Regarding `CCC(C)=NO`, the molecule was classed as inactive in assay [1], in [2], in [3], in [4], in assay [5] and in assay [6]. Also, the call in [7], in assay [8], in assay [9], in assay [10], in assay [11] and in assay [12] was inactive. Also, the outcome in assay [13] and in assay [14] was inactive.
As to `CCCCCCCCCC/C=C/C1CC(=O)OC1=O` (stereo not given), the call in assay [15] was inactive.
In the case of `Oc1cccc2ccccc12`, the molecule was called inactive in [16], in [18] and in assay [19]. Also, the AC50 in assay [17] was 26.3 µM (active).
Take `c1cc[c]([Bi]([c]2ccccc2)[c]2ccccc2)cc1`: the AC50 with PGR (gene 5241) was 16.3 µM (active).
